Yp Topo-I inh: Y. pestis Topo-I inhibition via cleavage products. Y. pestis Topo-I cleavage product accumulation, plate reader. activity, % at 10 µM. hit rate 0.064% among 360,000; in the data active = activity above about 50%, passing the limit was not always enough
TcdB inh: inhibitors of Clostridioides difficile toxin B glycohydrolase; hit rate 0.24% among 350,000; TcdB glycohydrolase enzymatic assay, plate reader; P18177; inhibition, % at 9.99 µM; AID 652162; in the data active = inhibition above about 10%
Target sequence (P18177 whole entry, looked up): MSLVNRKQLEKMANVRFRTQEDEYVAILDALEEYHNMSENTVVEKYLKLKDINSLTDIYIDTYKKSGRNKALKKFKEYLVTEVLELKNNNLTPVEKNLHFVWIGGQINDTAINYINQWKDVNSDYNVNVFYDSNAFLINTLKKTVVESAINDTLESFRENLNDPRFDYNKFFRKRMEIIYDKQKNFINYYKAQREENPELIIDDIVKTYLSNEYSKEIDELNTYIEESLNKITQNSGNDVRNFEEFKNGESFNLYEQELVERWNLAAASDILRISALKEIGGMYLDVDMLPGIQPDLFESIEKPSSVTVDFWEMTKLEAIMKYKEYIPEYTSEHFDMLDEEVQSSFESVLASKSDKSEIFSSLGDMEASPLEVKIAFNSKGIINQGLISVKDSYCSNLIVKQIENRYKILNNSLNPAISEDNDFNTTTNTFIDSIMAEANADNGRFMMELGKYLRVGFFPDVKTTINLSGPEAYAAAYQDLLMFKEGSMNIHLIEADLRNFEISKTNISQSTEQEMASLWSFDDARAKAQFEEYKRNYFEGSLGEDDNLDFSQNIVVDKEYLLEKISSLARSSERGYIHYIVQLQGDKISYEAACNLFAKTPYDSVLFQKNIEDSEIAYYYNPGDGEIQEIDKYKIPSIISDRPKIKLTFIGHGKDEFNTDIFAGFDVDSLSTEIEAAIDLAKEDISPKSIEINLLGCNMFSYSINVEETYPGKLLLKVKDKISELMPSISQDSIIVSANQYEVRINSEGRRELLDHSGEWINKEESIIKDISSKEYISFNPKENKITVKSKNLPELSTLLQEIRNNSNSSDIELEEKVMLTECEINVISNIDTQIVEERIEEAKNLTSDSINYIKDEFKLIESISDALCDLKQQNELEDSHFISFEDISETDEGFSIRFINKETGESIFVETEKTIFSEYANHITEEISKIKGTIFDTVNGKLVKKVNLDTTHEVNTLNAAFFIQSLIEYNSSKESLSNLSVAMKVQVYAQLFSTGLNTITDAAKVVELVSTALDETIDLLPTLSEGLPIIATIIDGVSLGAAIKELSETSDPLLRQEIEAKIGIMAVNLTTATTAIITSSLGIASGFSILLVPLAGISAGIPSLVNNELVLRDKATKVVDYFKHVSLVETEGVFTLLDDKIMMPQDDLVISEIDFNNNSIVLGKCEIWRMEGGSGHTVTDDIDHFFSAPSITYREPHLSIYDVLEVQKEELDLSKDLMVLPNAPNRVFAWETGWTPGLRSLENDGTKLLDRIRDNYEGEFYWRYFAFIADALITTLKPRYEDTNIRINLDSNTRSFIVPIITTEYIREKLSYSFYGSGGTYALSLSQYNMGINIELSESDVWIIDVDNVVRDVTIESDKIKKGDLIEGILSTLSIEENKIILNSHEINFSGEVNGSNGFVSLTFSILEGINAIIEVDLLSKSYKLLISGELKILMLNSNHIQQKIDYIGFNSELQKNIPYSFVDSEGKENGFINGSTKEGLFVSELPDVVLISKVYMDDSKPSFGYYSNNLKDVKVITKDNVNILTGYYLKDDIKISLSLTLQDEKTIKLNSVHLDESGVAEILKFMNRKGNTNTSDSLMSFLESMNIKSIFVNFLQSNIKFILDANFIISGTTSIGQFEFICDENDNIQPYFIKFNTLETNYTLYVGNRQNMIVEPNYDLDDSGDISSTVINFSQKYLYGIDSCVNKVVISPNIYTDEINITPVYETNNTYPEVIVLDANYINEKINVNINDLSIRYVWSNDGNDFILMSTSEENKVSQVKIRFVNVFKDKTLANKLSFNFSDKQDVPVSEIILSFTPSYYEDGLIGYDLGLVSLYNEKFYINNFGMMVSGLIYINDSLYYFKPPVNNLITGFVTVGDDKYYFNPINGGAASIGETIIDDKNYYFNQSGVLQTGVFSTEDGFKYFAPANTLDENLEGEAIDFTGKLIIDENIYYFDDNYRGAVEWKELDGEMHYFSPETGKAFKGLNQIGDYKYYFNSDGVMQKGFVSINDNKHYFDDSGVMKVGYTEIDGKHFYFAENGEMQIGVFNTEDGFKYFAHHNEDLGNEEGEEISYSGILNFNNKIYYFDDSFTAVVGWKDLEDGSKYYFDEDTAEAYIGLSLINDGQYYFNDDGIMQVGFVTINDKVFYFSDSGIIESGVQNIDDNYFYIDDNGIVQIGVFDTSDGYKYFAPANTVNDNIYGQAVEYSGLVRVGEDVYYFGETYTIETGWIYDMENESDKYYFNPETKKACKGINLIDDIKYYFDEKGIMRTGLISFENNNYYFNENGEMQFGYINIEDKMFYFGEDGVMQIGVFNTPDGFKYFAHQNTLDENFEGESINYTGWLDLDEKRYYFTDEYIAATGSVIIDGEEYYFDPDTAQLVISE
Mtb BioA inh: blocks M. tuberculosis BioA enzyme activity. purified M. tuberculosis BioA enzyme, plate reader. inhibition, % at 9.99 µM. hit rate 0.096% among 360,000; in the data active = inhibition above about 40%
FadD28 FP inh: inhibitors of Mycobacterium tuberculosis FadD28 bisubstrate binding. FadD28 bisubstrate probe binding, fluorescence polarization. inhibition, % at 12.5 µM. hit rate 0.22% among 360,000. AID 588549; in the data active = inhibition above about 8.5%, passing the limit was not always enough
A number is an active result; – = inactive; ? = inconclusive; · = no result given. A selection: hits, their analogues and other compounds. The true share with any hit is near 0.45%.

SMILES | Yp Topo-I inh | TcdB inh | Mtb BioA inh | FadD28 FP inh
CCn1c(C)cc(/C=C2/NC(=O)N(CC(=O)Nc3cccc(C)c3)C2=O)c1C | – | · | – | –
O=C(NC(=S)NCc1nc2ccccc2[nH]1)c1ccccc1F | – | – | · | 8.9
COc1cccc(NC(=O)Nc2ccc3c(c2)C(=O)N(C)[C@H]2CC[C@@H](CC(=O)O)O[C@@H]2CO3)c1 | · | · | – | ·
Cc1noc(NS(=O)(=O)c2ccc(NC(=O)Nc3ccc(Cl)c(Cl)c3)cc2)c1C | – | · | – | 31.2
CCn1c(C)cc(/C=C2\NC(=O)N(CC(=O)Nc3cccc(C)c3)C2=O)c1C | – | · | – | 10
C(=C\CSc1nnnn1-c1ccccc1)/CSc1nnnn1-c1ccccc1 | 60 | · | – | –
O=C(O)c1cccc2c1NC(c1cccc([N+](=O)[O-])c1)C1CC(Sc3ccccc3[N+](=O)[O-])C(Cl)C21 (configuration not stated) | – | – | · | ?
CCN1CCN(S(=O)(=O)c2ccc3[nH]c(=O)oc3c2)CC1 | – | 19 | – | –
O=C(Cn1nc(-c2ccccc2)c2ccccc2c1=O)Nc1ccc(F)cc1 | – | – | – | –
O=C(NC(=S)NCc1ccccc1)c1cccnc1 | – | 16 | – | –
Cc1ccc(/C=N/NC(=O)c2cccc(S(=O)(=O)Nc3ccccc3Cl)c2)o1 | – | 12 | – | –
Cc1cc(NC(=O)C(C)SCC(=O)N(C)CC(=O)Nc2ccc(F)cc2)no1 (configuration not stated) | 100.9 | – | – | –
O=C(CN1C(=O)NC2(CCOc3ccccc32)C1=O)c1ccc(Cl)s1 (configuration not stated) | – | – | – | 9.6
CC(C)(C)c1ccc(NC(=S)NCc2cccs2)cc1 | – | · | · | 42
O=C1/C(=C/C=C/c2ccco2)SC(=S)N1NS(=O)(=O)c1ccccc1 | – | – | – | 47
Cc1ccc2ccc[n+](Cc3ccccc3)c2c1 | – | 10.9 | – | –
O=C(O)c1cc(N=Nc2c(O)ccc3ccccc23)cc(C(=O)O)c1 | – | – | · | 13
N#C/C(=C/c1ccc(O)c(O)c1)c1nc2ccccc2[nH]1 | – | – | – | 12
COc1ccc(Cc2nnc(SCc3nc4ccccc4c(=O)[nH]3)o2)cc1 | – | – | – | –
C[C@@H]1CCCCO[C@@H](CN(C)S(C)(=O)=O)[C@H](C)CN([C@@H](C)CO)C(=O)c2cc(NS(C)(=O)=O)ccc2O1 | · | · | – | ·
COc1ccc(CN(Cc2cccn2C)C(=O)c2cc3cc(OC)ccc3[nH]2)cc1 | 51 | – | – | –
C[C@H]1CN([C@@H](C)CO)C(=O)c2cccc(NS(=O)(=O)c3ccccc3)c2O[C@H]1CN(C)S(=O)(=O)c1ccccc1 | · | – | – | ·
Cc1nc2[nH]c(=S)[nH]c(=O)c2nc1C | – | – | – | –
O=c1[nH]c2cc(O)ccc2c2ccccc12 | – | 10 | – | –
CCC(=O)Nc1cccc(-n2nnnc2SCC(=O)c2ccc(C)c(C)c2)c1 | – | – | · | 10.6
SMILES | Yp Topo-I inh | TcdB inh | Mtb BioA inh | FadD28 FP inh
CCc1ccc(C(=O)CN2C(=O)NC3(CCOc4ccccc43)C2=O)s1 (configuration not stated) | – | – | – | –
CN(C)C(=O)C[C@H]1CC[C@H]2[C@@H](COC[C@H](O)CN2S(=O)(=O)c2ccccc2)O1 | · | – | – | ·
COCC(=O)Nc1ccc2c(c1)C(=O)N(C)C[C@H](OC)[C@@H](C)CN(Cc1cccc(F)c1)[C@H](C)CO2 | · | – | – | ·
Cc1ccc(NNC(=O)c2ccno2)cc1Cl | – | 73 | – | –
CC(C)C12NC(=O)NC(=O)N1CCS2 (configuration not stated) | – | 10 | · | –
COc1cccc(/C=C(/C(=O)OCC(=O)NC2CCCC(C)C2C)c2ccccc2)c1 (configuration not stated) | 59.7 | · | · | –
C[C@@H]1CN([C@H](C)CO)C(=O)c2cc(NS(=O)(=O)c3cn(C)cn3)ccc2O[C@@H]1CN(C)Cc1ccc(Cl)c(Cl)c1 | · | – | – | ·
COc1ccc(C(=O)NCCc2c[nH]c3ccccc23)cc1S(=O)(=O)N1CCOCC1 | – | · | – | 8.4
O=c1[nH]c(N2CCN(Cc3ccccc3)CC2)nc2c1CCC2 | – | – | · | –
CCCNC(=O)C[C@@H]1CC[C@@H]2[C@@H](COc3ccc(NC(=O)Cc4cccs4)cc3C(=O)N2C)O1 | · | · | – | ·
COc1cccc(N=C2NC(=O)/C(=C/c3cc([N+](=O)[O-])ccc3O)S2)c1 | – | – | – | –
O=c1[nH]c(/C=C\c2ccc(O)c(Cl)c2)nc(O)c1[N+](=O)[O-] | – | 12 | – | –
COc1cc(/C=C2\SC(=O)N(CC(=O)Nc3cccc(C)c3)C2=O)cc([N+](=O)[O-])c1O | – | – | · | 31
COCCNc1oc(/C=C/c2ccccc2)nc1C#N | – | 12 | · | –
COc1cccc(-c2cccc(-c3nc(C(=O)NCc4ccc(Oc5ccccc5)cc4)cc4c3[C@@H](CCO)N(S(=O)C(C)(C)C)C4)c2)c1 (some centres not stated) | · | – | · | ·
CC(C)CNC(=O)c1c(F)c(F)c(F)c(F)c1F | – | 10 | – | –
Cc1noc(NS(=O)(=O)c2ccc(NC(=O)C(C)(C)C)cc2)c1C | – | – | – | –
O=C(N/N=C/c1c[nH]c2ccccc12)c1cc(Br)ccc1O | – | – | – | 29
O=C(Cc1ccccn1)N[C@@H]1CC[C@H](CCNS(=O)(=O)c2cccc(F)c2)O[C@H]1CO | · | – | – | ·
Cc1ccc(S(=O)(=O)/N=C2/NC(=O)/C(=C/c3cc([N+](=O)[O-])ccc3O)S2)cc1 | – | – | – | 33
CC(C)NC(=O)Nc1ccc2c(c1)C(=O)N(C)[C@@H]1CC[C@@H](CC(=O)NCC(F)(F)F)O[C@@H]1CO2 | · | · | – | ·
COc1ccc(N=C2NC(=O)/C(=C/c3ccc(O)c(OC)c3)S2)cc1 | – | – | · | 12
Cc1n[nH]c(=O)nc1Nc1ccc(O)cc1 | – | 21 | – | –
CO[C@@H]1CN(C)C(=O)c2cc(NC(=O)Nc3ccc4c(c3)OCO4)ccc2OC[C@@H](C)N(C(C)=O)C[C@H]1C | · | · | – | ·
O=C(CCCN1C(=O)/C(=C\c2ccccc2)SC1=S)Nc1ccc(O)cc1C(=O)O | – | – | – | –
SMILES | Yp Topo-I inh | TcdB inh | Mtb BioA inh | FadD28 FP inh
O=C(CN1C(=O)/C(=C\c2ccco2)SC1=S)Nc1ccc(O)cc1C(=O)O | – | – | – | 36
CC[C@H](C)[C@@H]1NC(=O)c2cc([N+](=O)[O-])cc(I)c2NCC[C@@H](C(N)=O)NC(=O)[C@H](CCCN=C(N)N)NC1=O | · | 10 | · | ·
C=C(C)n1c(=O)n(Cc2ccc(C)cc2)c2ccccc21 | – | – | – | –
O=C(c1ccccn1)N1CC(=O)N2[C@H](CO)[C@@H](c3ccc(C#Cc4ccccc4)cc3)[C@@H]2C1 | · | – | · | ·
C[C@H](CO)N1C[C@H](C)[C@H](CN(C)Cc2ccc(C(F)(F)F)cc2)Oc2ccc(NS(=O)(=O)c3cn(C)cn3)cc2C1=O | · | – | – | ·
CO[C@H]1CN(C)C(=O)c2ccc(NC(=O)c3ccc(F)cc3)cc2OC[C@H](C)N(C)C[C@H]1C | · | · | – | ·
CC/C(=N\NC(=O)c1ccccc1O)c1c(O)n(C2CCCCC2)c(=O)[nH]c1=O | – | – | – | 15
COc1ccc(CN(C)C[C@@H]2Oc3c(NC(=O)c4cnccn4)cccc3C(=O)N([C@@H](C)CO)C[C@H]2C)cc1 | · | – | – | ·

Assay outcomes as filed in PubChem.
